Experimental data from the supplement of paper PMC4466140.

B1: unnamed (peptide)
chain: TYNRTAFQIPGDQSI

Each binder was assayed against AgAbp1 (assay: SPOT peptide array binding signal intensity (averaged, normalized) (arbitrary units (background-subtracted, floor 0; scale differs between SH3 domains)); higher = stronger binding of the SH3 domain to the peptide).
Outline: (§1)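 Binding signal is given in arbitrary units that differ between domains and is the normalized, background-subtracted spot intensity averaged across replicates. Each GST-SH3 fusion from one of four yeast species was made in E. coli BL21(DE3), purified on glutathione Sepharose and incubated at 10 μg/ml overnight at 4°C on cellulose-bound synthetic 15-mer peptides in which cysteines were replaced by serines. Detection used anti-GST antibody, an HRP anti-mouse secondary and luminol, followed by imaging and Genespotter quantification.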

Binder | SPOT peptide array binding signal intensity
B1 | 1

The binders below were run against AgBbc1 in the same assay as above.
Outline: as §1

Binder | SPOT peptide array binding signal intensity
B1 | ≤ 0

The binders below were run against AgBem1-D1 in the same assay as above.
Outline: as §1

Binder | SPOT peptide array binding signal intensity
B1 | ≤ 0

Each binder was assayed against AgBzz1-D1 in the same assay as above.
Outline: as §1

Binder | SPOT peptide array binding signal intensity
B1 | 60

The binders below were run against AgBzz1-D2 in the same assay as above.
Outline: as §1

Binder | SPOT peptide array binding signal intensity
B1 | ≤ 0

What follows are binders tested against AgCyk3 in the same assay as above.
Outline: as §1

Binder | SPOT peptide array binding signal intensity
B1 | ≤ 0

These binders were tested against AgFus1 in the same assay as above.
Outline: as §1

Binder | SPOT peptide array binding signal intensity
B1 | 0.5

These binders were tested against AgHof1 in the same assay as above.
Outline: as §1

Binder | SPOT peptide array binding signal intensity
B1 | 3.5

The binders below were run against AgHse1 in the same assay as above.
Outline: as §1

Binder | SPOT peptide array binding signal intensity
B1 | ≤ 0

Each binder was assayed against AgLsb1 in the same assay as above.
Outline: as §1

Binder | SPOT peptide array binding signal intensity
B1 | 540

Each binder was assayed against AgLsb4 in the same assay as above.
Outline: as §1

Binder | SPOT peptide array binding signal intensity
B1 | ≤ 0

Each binder was assayed against AgMyo5 in the same assay as above.
Outline: as §1

Binder | SPOT peptide array binding signal intensity
B1 | 2.25

What follows are binders tested against AgNbp2 in the same assay as above.
Outline: as §1

Binder | SPOT peptide array binding signal intensity
B1 | ≤ 0

Each binder was assayed against AgRvs167 in the same assay as above.
Outline: as §1

Binder | SPOT peptide array binding signal intensity
B1 | 1

These binders were tested against AgSho1 in the same assay as above.
Outline: as §1

Binder | SPOT peptide array binding signal intensity
B1 | ≤ 0

Each binder was assayed against AgSla1-D1-D2 in the same assay as above.
Outline: as §1

Binder | SPOT peptide array binding signal intensity
B1 | ≤ 0

What follows are binders tested against AgSla1-D3 in the same assay as above.
Outline: as §1

Binder | SPOT peptide array binding signal intensity
B1 | 1

The binders below were run against CaAbp1-D1 in the same assay as above.
Outline: as §1

Binder | SPOT peptide array binding signal intensity
B1 | ≤ 0

The binders below were run against CaAbp1-D2 in the same assay as above.
Outline: as §1

Binder | SPOT peptide array binding signal intensity
B1 | ≤ 0

The binders below were run against CaBbc1 in the same assay as above.
Outline: as §1

Binder | SPOT peptide array binding signal intensity
B1 | 1

What follows are binders tested against CaBem1-D1 in the same assay as above.
Outline: as §1

Binder | SPOT peptide array binding signal intensity
B1 | ≤ 0

Each binder was assayed against CaBzz1-D1 in the same assay as above.
Outline: as §1

Binder | SPOT peptide array binding signal intensity
B1 | 60.5

The binders below were run against CaBzz1-D2 in the same assay as above.
Outline: as §1

Binder | SPOT peptide array binding signal intensity
B1 | 43.5

What follows are binders tested against CaCyk3 in the same assay as above.
Outline: as §1

Binder | SPOT peptide array binding signal intensity
B1 | 1

Each binder was assayed against CaFus1 in the same assay as above.
Outline: as §1

Binder | SPOT peptide array binding signal intensity
B1 | ≤ 0

The binders below were run against CaHof1 in the same assay as above.
Outline: as §1

Binder | SPOT peptide array binding signal intensity
B1 | 0.5

What follows are binders tested against CaHse1 in the same assay as above.
Outline: as §1

Binder | SPOT peptide array binding signal intensity
B1 | 2.5

These binders were tested against CaLsb1 in the same assay as above.
Outline: as §1

Binder | SPOT peptide array binding signal intensity
B1 | 207

Each binder was assayed against CaLsb4 in the same assay as above.
Outline: as §1

Binder | SPOT peptide array binding signal intensity
B1 | ≤ 0

The binders below were run against CaMyo5 in the same assay as above.
Outline: as §1

Binder | SPOT peptide array binding signal intensity
B1 | ≤ 0

Each binder was assayed against CaNbp2 in the same assay as above.
Outline: as §1

Binder | SPOT peptide array binding signal intensity
B1 | ≤ 0

What follows are binders tested against CaRvs167 in the same assay as above.
Outline: as §1

Binder | SPOT peptide array binding signal intensity
B1 | 2.33

Each binder was assayed against CaRvs167-3 in the same assay as above.
Outline: as §1

Binder | SPOT peptide array binding signal intensity
B1 | 0.5

What follows are binders tested against CaSho1 in the same assay as above.
Outline: as §1

Binder | SPOT peptide array binding signal intensity
B1 | ≤ 0

What follows are binders tested against CaSla1-D1-D2 in the same assay as above.
Outline: as §1

Binder | SPOT peptide array binding signal intensity
B1 | ≤ 0

The binders below were run against CaSla1-D3 in the same assay as above.
Outline: as §1

Binder | SPOT peptide array binding signal intensity
B1 | 1.5

Each binder was assayed against ScAbp1 in the same assay as above.
Outline: as §1

Binder | SPOT peptide array binding signal intensity
B1 | ≤ 0
